Bioassay records deposited in PubChem by National Center for Advancing Translational Sciences (NCATS).
Only some compounds are listed: those with a hit (about 7.3% of all), similar ones and a draw of the others.
NPC1 promoter act = activators of NPC1 promoter; 320,000 compounds, 2.4% hits; AID 485313; Potency, µM (doses to about 9.22 µM), usual class: activators; Huh7 NPC1 promoter luciferase reporter, 24 h; note: nearly all actives have a fitted effect of over 60% in size
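Stably transfected Huh7 (NPC1 promoter→luciferase), 1500 cells/well in Opti-MEM + 10% FBS, 2 h settle, then compound 24 h at 37 °C. Luminescence after 10 min with Amplite reagent.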
SMN2 splice up = enhancers of SMN2 splice variant expression | Potency, µM (series often up to 46.1 µM), actives largely listed as activators | 210,000 compounds, 2.8% hits | HEK293 SMN2-luciferase splicing reporter, luminescence, 30-36 h; note: nearly all actives have a fitted effect of over 55% in size
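HEK293 cells carry an SMN2 […]–luciferase reporter in which exon 7 inclusion puts luciferase in frame. Cells were plated 10-12 h before compound addition, then incubated 30-36 h at 37C. ONE-Glo luminescence was read; sodium butyrate at 4.5 mM final served as control.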
FLuc modulator = firefly luciferase modulation, counter-screen for miR-21 project; AID 588342; purified FLuc, Km substrates, luminescence inhibition; P08659; 360,000 compounds, 6.9% hits; Potency, µM (doses to about 57.5 µM), usual class: inhibitors; note: nearly all actives have a fitted effect of over 55% in size
Target sequence (P08659 whole entry, looked up): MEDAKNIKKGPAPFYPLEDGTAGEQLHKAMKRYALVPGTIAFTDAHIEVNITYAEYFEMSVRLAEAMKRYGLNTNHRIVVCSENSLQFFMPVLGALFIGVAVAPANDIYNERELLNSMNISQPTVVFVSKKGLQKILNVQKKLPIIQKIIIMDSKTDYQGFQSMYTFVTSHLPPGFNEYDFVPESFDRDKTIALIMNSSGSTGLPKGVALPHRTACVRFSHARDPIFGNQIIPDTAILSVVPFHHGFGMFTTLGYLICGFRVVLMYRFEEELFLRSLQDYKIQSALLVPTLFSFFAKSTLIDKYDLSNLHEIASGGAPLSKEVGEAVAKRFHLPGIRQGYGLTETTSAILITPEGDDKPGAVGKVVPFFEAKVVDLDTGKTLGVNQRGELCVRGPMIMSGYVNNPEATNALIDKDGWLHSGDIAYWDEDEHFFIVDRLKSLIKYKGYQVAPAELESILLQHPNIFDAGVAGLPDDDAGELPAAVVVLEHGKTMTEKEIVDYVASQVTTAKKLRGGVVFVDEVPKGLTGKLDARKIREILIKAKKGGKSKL
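Purified P. pyralis luciferase (10nM final) with 10uM D-luciferin and 10uM ATP (Km levels) in 50mM Tris acetate pH 7.5, 10mM Mg acetate, 0.01% Tween-20, 0.05% BSA; qHTS 6-point titration, ~60 µM downward; luminescence read.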
Rab9 promoter act = Rab9 promoter activation; 320,000 compounds, 2.8% hits; AID 485297; Huh7 Rab9 promoter-luciferase reporter, luminescence, 24 h; Potency, µM (doses to about 9.22 µM), hits mostly activators; note: nearly all actives have a fitted effect of over 60% in size
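Promoter activation is measured as luciferase luminescence in Huh7 cells stably transfected with a Rab9 promoter–luciferase construct, following 24 h compound exposure at 37 °C and 10 min reagent incubation at ambient temperature.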
p53 reactivator = re-activators of mutant p53; H1299 p53-A138V BP100-luciferase reporter, luminescence, 24 h; Potency, µM (series often up to 92.2 µM), most hits filed as activators; 320,000 compounds, 0.063% hits; note: nearly all actives have a fitted effect of over 45% in size
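p53-null H1299 cells stably carrying temperature-sensitive p53-A138V and a BP100-luciferase reporter were pinned with compounds (4-point, 1:5 series) and held 24 hrs at 37 deg C. Luminescence was read 10 min after detection reagent.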
ELG1 genotoxic = genotoxicity induction in ELG1-luciferase HEK293T cells | Potency, µM (highest dose often 46 µM), most hits filed as activators | 330,000 compounds, 1.3% hits | HEK293T ELG1-luciferase reporter, luminescence, 16 h; note: nearly all actives have a fitted effect of over 60% in size
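Cells (2,000/well) expressing the ELG1-luciferase fusion are dosed by pin tool and kept 16 hr at 37 °C, 5% CO2. Signal comes from ONE-Glo luciferase reagent after 30 min at room temperature.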
Large screens that a line does not name were inactive. Calls come from the whole dose curve; as a rule, active = well fitted curve in the direction sought with a large enough effect; inconclusive = small, poorly fitted or top-dose-only effect, or another doubt; inactive = no such curve, though single readings can be large; an effect the other way counts as inactive or inconclusive.

CCN1CCN(Cc2ccc(OCc3ccccc3)cc2)CC1	NPC1 promoter act 4µM, FLuc modulator 21µM, p53 reactivator inconclusive, ELG1 genotoxic 10µM
COc1ccc(OC)c(Nc2ncnc3c2nc2n3CCCC2)c1	none (no result: NPC1 promoter act, SMN2 splice up, Rab9 promoter act, p53 reactivator, ELG1 genotoxic)
O=C(CNc1ccc(F)cc1)c1ccccc1	FLuc modulator 15.1µM, ELG1 genotoxic inconclusive
Cc1ccccc1SCC(=O)NNC(=O)c1ccncc1	none (no result: SMN2 splice up)
CCNC(=O)COc1ccc(OCc2ccccc2)cc1	FLuc modulator inconclusive
CCOc1ccc(-c2c(C)nn3c(C)c(C(=O)NCCc4ccc(C)cc4)cnc23)cc1OCC	none (no result: NPC1 promoter act, SMN2 splice up, Rab9 promoter act, p53 reactivator, ELG1 genotoxic)
Cc1ccc(C)n1-c1cccc(S(=O)(=O)N2CCOCC2)c1	ELG1 genotoxic 26µM
CCOc1ccc(C(=O)NCC(=O)Nc2cc(C)ccn2)cc1OCC	FLuc modulator inconclusive, p53 reactivator inconclusive (no result: SMN2 splice up)
COc1ccc(-n2c(=O)c3sc4ccccc4c3n(CC(=O)N3CCCC3)c2=O)cc1	none (no result: NPC1 promoter act, Rab9 promoter act, p53 reactivator, ELG1 genotoxic)
Cc1ccc(C(=O)CNc2ccccc2)cc1	FLuc modulator 9.53µM, ELG1 genotoxic inconclusive (no result: SMN2 splice up)
CC1(C(=O)OCc2cc(=O)n3cc(Br)ccc3n2)CC1(Cl)Cl (configuration not stated)	NPC1 promoter act 3.16µM, SMN2 splice up inconclusive, FLuc modulator 13.5µM, ELG1 genotoxic 11.6µM
CCOCC(=O)Nc1ccc(-c2cn3cccnc3n2)cc1	FLuc modulator inconclusive
Cc1cccc(NCCC(=O)c2ccc([N+](=O)[O-])cc2)c1C	none
CCc1ccc(-n2nc(CO)c(C(=O)NCCOC)n2)cc1	FLuc modulator 16.9µM (no result: NPC1 promoter act, Rab9 promoter act, p53 reactivator, ELG1 genotoxic)
C[C@]1(C(=O)NCC2CC2)C=C[C@@H](Cc2ccccc2)N1C(=O)c1ccccc1	none (no result: NPC1 promoter act, FLuc modulator, Rab9 promoter act, p53 reactivator, ELG1 genotoxic)
Cc1cccc(OCCSc2nc(-c3cccs3)nc3cc(=O)[nH]n23)c1	FLuc modulator 15µM (no result: NPC1 promoter act, SMN2 splice up, Rab9 promoter act, p53 reactivator, ELG1 genotoxic)
CCN(CC)C(=O)c1cc(-c2ccccc2OC)on1	NPC1 promoter act inconclusive, FLuc modulator 16.9µM, Rab9 promoter act inconclusive, p53 reactivator inconclusive, ELG1 genotoxic inconclusive
O=C(NC(=S)Nc1ccccc1N1CCOCC1)c1sc2ccccc2c1Cl	none
COC(=O)N1CCC2(CC1)CN(C(=O)Nc1ccc(OC)cc1)C2	none (no result: NPC1 promoter act, FLuc modulator, Rab9 promoter act, p53 reactivator, ELG1 genotoxic)
COC(=O)c1sccc1-c1ccc(C(=O)Nc2cccnc2)o1	NPC1 promoter act 2.2µM, SMN2 splice up 18µM, FLuc modulator 8.5µM, Rab9 promoter act 3.5µM
COC(=O)c1nnn(CC(=O)Nc2c(C)cccc2C)c1N	none (no result: NPC1 promoter act, Rab9 promoter act, p53 reactivator, ELG1 genotoxic)
COc1ccccc1C(=O)c1cc2ccc(O)cc2oc1=O	none
Cc1csc(NC(=O)COc2ccc3c(c2)CCC3)n1	NPC1 promoter act inconclusive, FLuc modulator 12µM, Rab9 promoter act 3.5µM, p53 reactivator inconclusive, ELG1 genotoxic inconclusive (no result: SMN2 splice up)
COc1ccc2cc(-c3ccccc3F)ncc2c1	NPC1 promoter act 1.41µM, FLuc modulator 0.953µM, Rab9 promoter act inconclusive, p53 reactivator inconclusive, ELG1 genotoxic inconclusive (no result: SMN2 splice up)
Fc1ccc(N/N=C/c2cccnc2)c(F)c1	NPC1 promoter act inconclusive, FLuc modulator inconclusive, Rab9 promoter act inconclusive, ELG1 genotoxic inconclusive
CCc1cc2c(cc3c(=O)n(CC(=O)NC4CCCCC4)nc(CC)n32)s1	none (no result: NPC1 promoter act, Rab9 promoter act, p53 reactivator, ELG1 genotoxic)
Nc1c(-c2ccccc2)c(CN2CCOCC2)nn1-c1ccccc1	none
O=C(N/N=C/c1c[nH]c2ccccc12)c1cc(-c2cccc3ccccc23)n[nH]1	FLuc modulator 15µM
O=C(C1CC1)N1CCN(S(=O)(=O)c2ccc3c(c2)OCCO3)CC1	none
COCCNC(=O)CCCn1c(SCc2ccccc2Cl)nc2c(sc3ccccc32)c1=O	none (no result: NPC1 promoter act, SMN2 splice up, Rab9 promoter act, p53 reactivator, ELG1 genotoxic)
C/C(=N/OC(=O)c1cccc(Cl)c1)c1nccs1	FLuc modulator 2.13µM
COC(=O)Cn1c(C(=O)N2CCCC2)cc2c1C[C@H]1CN(C(=O)c3ccccc3)[C@@](Cc3ccccc3)(C(=O)OC)[C@@H]21	none (no result: NPC1 promoter act, FLuc modulator, Rab9 promoter act, p53 reactivator, ELG1 genotoxic)
COc1ccc(C(=O)CC(=O)c2ccc(C(C)(C)C)cc2)cc1	none (no result: NPC1 promoter act, FLuc modulator, Rab9 promoter act, p53 reactivator, ELG1 genotoxic)
Cc1ccc(C(=O)c2ncc[nH]2)cc1	NPC1 promoter act inconclusive, FLuc modulator inconclusive, Rab9 promoter act inconclusive, ELG1 genotoxic inconclusive (no result: SMN2 splice up)
Cc1cc(=O)[nH]c(N/N=C/c2cn(CCC#N)nc2-c2ccccc2)n1	FLuc modulator 19µM
COC(=O)c1ccc(-c2nc(-c3cccs3)no2)cc1	NPC1 promoter act 0.32µM, FLuc modulator 0.15µM, Rab9 promoter act inconclusive, ELG1 genotoxic 0.37µM
